# Hits are enriched below; roughly 19% of the tested compounds scored in any of these assays.
# TDP1 cell noCPT: qHTS for Inhibitors of human tyrosyl-DNA phosphodiesterase 1 (TDP1): qHTS in cells in absence of CPT; actives 15% (n = 420,000); Potency, µM (top dose mostly 46.2 µM), for inactives: at the highest dose activity change, negative = growth inhibition, usual class: inhibitors; DT40 Tdp1-/- hTDP1 cells, no CPT, ATP luminescence, 48 h; further: potency means the concentration at half of the fitted maximal effect; nearly all actives have a fitted effect of over 55% in size
#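 Seeded 400 DT40-hTDP1 cells/well (vehicle DMSO, no 20 nM CPT); pinned compounds; ≥48 hr at 37 °C; CellTiter-Glo luminescence as viability measure.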
# HT1080NT lethal: kills 2HG-producing HT-1080-NT fibrosarcoma cells; AID 686970; actives 1.6% (n = 360,000); HT-1080-NT fibrosarcoma viability, CellTiter-Glo ATP luminescence, 48 h; Potency, µM (series often up to 46.1 µM), without a hit: at the top dose activity, negative = less viability, usual class: cytotoxic;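 further: NT is the 2HG producing partner of a matched IDH1 knockdown line; potency means the concentration at half of the fitted maximal effect; 0% = DMSO-treated cells and -100% = media-only wells without cells; nearly all actives have a fitted effect of over 55% in size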
#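 HT-1080-NT; 750 cells/well; 5% FBS RPMI; 48 h compound, 37 degrees C; CellTiter-Glo luminescence; curve fitting and curve-class assignment.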
# IL1B secr inh: blocks inflammasome-driven IL-1 beta release | THP-1 LPS/ATP IL-1B secretion, AlphaLISA, 16 h; active compounds read low | activity change, % at 57.5 µM | actives 4.7% (n = 360,000) | AID 743279; in the data active means activity change below about -50%; inconclusive means mostly about -30% to -49%
#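 THP-1 cells pretreated 1 hr with compounds (up to 57.5 uM final), then stimulated with LPS (250 ng/mL final) plus ATP (1.25 mM final); secreted IL-1B measured by AlphaLISA after 16 hr, decreased signal indicating inhibition.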
# HT1080 IDH1KD tx: HT-1080 IDH1 knockdown cell toxicity (counter line); HT-1080 IDH1 knockdown viability, ATP luminescence, 48 h; Potency, µM (doses to about 46.1 µM), for inactives: at the highest dose activity, negative = toxicity, actives largely listed as cytotoxic; actives 2% (n = 360,000); AID 686971;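 further: potency means the concentration at half of the fitted maximal effect; 0% = DMSO wells and -100% = cell-free medium wells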
#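 Luminescent ATP read-out (CellTiter-Glo, 10 min at room temperature) after 48 h compound exposure at 37 °C gave viability of IDH1-knockdown HT-1080 cells. Activity was normalised to DMSO and cell-free wells, then fitted as concentration-response curves.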
# DT40 TDP1 CPT: DT40-hTDP1 cell growth loss with CPT; Potency, µM (series often up to 46.2 µM), inactives show top-dose activity change, negative = growth inhibition, hits mostly inhibitors; actives 12% (n = 420,000); chicken DT40 Tdp1-/-;hTDP1 cells + 20 nM CPT, ATP luminescence, 48 h; further: potency means the concentration at half of the fitted maximal effect; nearly all actives have a fitted effect of over 55% in size
#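 Chicken DT40 Tdp1-/- cells complemented with human TDP1, 400 cells/well, exposed to compounds plus 20 nM camptothecin for at least 48 h at 37 C; viability read as ATP content by CellTiter-Glo luminescence.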
# * marks the source's active call; other numbers are inactive results; u = inconclusive; x = no result given; ! = not confirmed by another sample. Unless noted, the call rests on the fitted dose curve; in most records, active means well fitted curve in the direction sought with a large enough effect; inconclusive means small, poorly fitted or top-dose-only effect, or another doubt; inactive means no such curve, though single readings can be large; an effect the other way counts as inactive or inconclusive. Unless noted, on the % scale 0 is the no-effect control and ±100 the full control effect.
SMILES,TDP1 cell noCPT,HT1080NT lethal,IL1B secr inh,HT1080 IDH1KD tx,DT40 TDP1 CPT
Nc1c(C(=O)Nc2ccc(Cl)cc2)sc2nc3c(cc12)N1CCC3CC1,16µM*,x,x,x,u
CC(C)=CCCC1(C)C=Cc2c(O)c3c(c(CC=C(C)C)c2O1)OC12C(=CC4CC1C(C)(C)OC2(C/C=C(/C)C(=O)O)C4=O)C3=O (centres undefined),1µM*,x,x,x,0.92µM*
CC1CN(c2ccccn2)C(C)CN1C(=O)C(O)(c1ccccc1)c1ccccc1 (centres undefined),23µM*,-18%,4,-11%,29µM*
CN1C(=O)C(=Cc2c(OCc3cnc(Cl)s3)ccc3ccccc23)C(=O)N(C)C1=O,u,-6%,0,-7%,u
COc1ccc(C(=O)C2CCCN(Cc3ccccn3)C2)c(OC)c1 (centres undefined),15µM*,0%,10,-2%,21µM*
CC(Cc1ccccc1)NC(=O)/C=C/c1ccc(Cl)cc1 (centres undefined),u,13%,-54*,7%,u
O=C(c1ccccc1F)N1CCC2(CC1)OCCO2,-7%,-8%,39,-6%,-13%
CCN(CC)Cc1cc(Nc2ccnc3cc(Cl)ccc23)ccc1O,23µM*!,10µM*!,-77*!,21µM*!,16µM*!
COc1cccc(C(=O)C2CCCN(Cc3ccon3)C2)c1 (centres undefined),-24%,-17%,17,-5%,-6%
COc1cc(C(C#N)N2CCOCC2)ccc1O (centres undefined),0%,u,-4,3%,5%
COc1cc2nc(CN3CC=C(c4ccccc4)CC3)[nH]c(=O)c2cc1OC,18µM*,1%,-24,1%,u
CC1(C)[C@@H](O)C[C@H]2[C@](C)(O)[C@@H]3CC[C@H]4[C@@H](O)[C@@]3(C[C@@H](O)[C@@]21O)C[C@@]4(C)O,6%,x,x,x,-2%
C[C@H]1C(=O)O[C@H]2CCN3CC=C(COC(=O)[C@](C)(O)[C@@]1(C)O)C23 (some centres undefined),u,x,x,x,-1%
O=C1N=C2SCCN2C(=O)C1Cc1ccc(Cl)cc1 (centres undefined),-18%,x,x,x,u
c1ccc2c(N3CCNCC3)nsc2c1,13µM*,-24%,-54*,u,10µM*
Cc1cc(NC(=O)CCl)on1,9.2µM*,u,-106*,u,u
C[C@@]12CCC3C(CCC4=CC(=O)CC[C@]43C)C1CCC2O (some centres undefined),16µM*,x,x,x,u
ClC(Cl)=C(c1ccc(Cl)cc1)c1ccc(Cl)cc1,-18%,18%,-8,14%,1%
CC(C)CN(C(=O)CN1CC=C(c2ccccc2)CC1)c1c(N)n(CC(C)C)c(=O)[nH]c1=O,18µM*,4%,-6,-11%,u
CNC1(c2ccc(F)cc2)CCCCC1,-12%,10%,-8,16%,-2%
C/C=C1\NC(=O)[C@H](C)NC(=O)[C@@H](NC(=O)[C@H](Cc2ccc(O)cc2)NC(=O)[C@@H](NC(=O)/C(C)=C/C)C(C)C)[C@@H](C)OC(=O)[C@H](CCCc2ccc(O)cc2)NC(=O)[C@@H](CCC(=O)O)NC1=O,1%,14%,18,19%,1%
Cc1cccc(N2C(=O)CSC23C(=O)N(CC(=O)Nc2cccc(Cl)c2)c2ccccc23)c1 (centres undefined),16µM*,x,x,x,23µM*
CN1C(=O)C(=Cc2ccccc2OCc2ccccc2Cl)C(=O)N(C)C1=O,u,16µM*,37,16µM*,u
COc1cc2c(cc1O)C[C@H]1NCCc3cc4c(c-2c31)OCO4,23µM*,u,-26,u,18µM*
COc1c(C)cc(C(=O)C2CCCN(C3CCOCC3)C2)cc1C (centres undefined),-11%,-1%,34,-10%,-16%
SMILES,TDP1 cell noCPT,HT1080NT lethal,IL1B secr inh,HT1080 IDH1KD tx,DT40 TDP1 CPT
CCCC[N+]12CCC(CC1)C(=C(c1ccccc1)c1ccccc1)C2,4.1µM*,0%,-4,-2%,4.6µM*
CN(C)[C@@H]1C(=O)C(C(N)=O)=C(O)[C@@]2(O)C(=O)C3=C(O)c4c(O)cccc4[C@@](C)(O)C3C[C@@H]12 (some centres undefined),8.2µM*,u,-9,u,18µM*
Cn1c(=O)oc2cc(S(=O)(=O)N3CCc4ccccc43)ccc21,-5%,-15%,0,u,u
O=[N+]([O-])c1ccc(C(=Nc2ccccc2)N2CC2)cc1,15µM*,0%,0,-1%,8.2µM*
c1ccc2c(CNC3CCCCC3)c[nH]c2c1,6.3µM*,u,u,u,2.5µM*
COc1ccc(NC(=O)C2Cc3c(-c4cccc(C(C)=O)c4)ccnc3O2)cc1OC (centres undefined),4.1µM*,u,4,u,3.3µM*
COc1ccc(-n2c(C)nc3ccccc3c2=O)c([N+](=O)[O-])c1,u,17%,-10,0%,-20%
Cc1ccc(-c2nc(S(=O)(=O)c3ccccc3)c(SCC(=O)NC3CCCCC3)o2)cc1,u,x,x,x,13µM*
COc1ccc(Nc2nc(N3CCN(C)CC3)nc3ccccc23)c(OC)c1,u,-21%,u,-7%,u
C[N+]1(CC2COC(c3ccccc3)(c3ccccc3)O2)CCCCC1 (centres undefined),19µM*,x,x,x,u
COCCCOc1ccnc(CS(=O)c2nc3ccccc3[nH]2)c1C (centres undefined),u,-8%,17,4%,24µM*
O=CC=O,-19%,x,x,x,11%
COc1ccccc1NC(=O)c1cn(CCC#N)nc1-c1cccc(Cl)c1,u,3%,14,1%,u
Cn1c(CCCC(=O)O)nc2cc(N(CCCl)CCCl)ccc21,19µM*,x,x,x,u
COc1cc([C@@H]2c3cc4c(cc3C(O[C@@H]3O[C@@H]5CO[C@@H](C)O[C@H]5[C@H](O)[C@H]3O)C3COC(=O)[C@@H]32)OCO4)cc(OC)c1OP(=O)(O)O (some centres undefined),0.3µM*,x,x,x,0.21µM*
C=C(C)c1cccc(C(C)(C)NC(=O)NC2CN3CCC2CC3)c1 (centres undefined),-11%,3%,-4,-8%,-9%
CCC1Nc2ncnc(N3CCN(c4ccccn4)CC3)c2N(Cc2ccc(Br)cc2)C1=O (centres undefined),u,-19%,u,-20%,u
O=C1c2ccccc2C2(c3ccc(Cl)cc3)NCCN12 (centres undefined),-16%,-2%,-53*,-12%,4%
Cc1ccc2c(c1)C1CN(C)CCC1N2C(=O)Cn1cnc2c1c(=O)n(C)c(=O)n2C (centres undefined),-35%,9%,21,6%,-5%
O=c1c2ccccc2nc(-c2ccc(-c3ccccc3)cc2)n1-c1ccncc1,21µM*,0%,-19,-1%,u

# Compound activity: PubChem BioAssay, National Center for Advancing Translational Sciences (NCATS)
